Bioassay records (PubChem)
In the library only some 4.6% were active in any assay of this set; here they are far more common.
TRHR enhancer: qHTS for Small Molecule Agonists and Allosteric Enhancers of Human TRH Receptor: Primary Screen for Enhancers. Thyrotropin-releasing hormone receptor (Homo sapiens), P34981. TRHR cells, fluo-8 calcium fluorescence, EC20 TRH enhancement. enhancement, % at 2 µM. 360,000 tested, 0.66% active. AID 493056, 2011; in the data active means enhancement above about 30%; further: 0% is about no effect
Target sequence (P34981 whole entry, looked up): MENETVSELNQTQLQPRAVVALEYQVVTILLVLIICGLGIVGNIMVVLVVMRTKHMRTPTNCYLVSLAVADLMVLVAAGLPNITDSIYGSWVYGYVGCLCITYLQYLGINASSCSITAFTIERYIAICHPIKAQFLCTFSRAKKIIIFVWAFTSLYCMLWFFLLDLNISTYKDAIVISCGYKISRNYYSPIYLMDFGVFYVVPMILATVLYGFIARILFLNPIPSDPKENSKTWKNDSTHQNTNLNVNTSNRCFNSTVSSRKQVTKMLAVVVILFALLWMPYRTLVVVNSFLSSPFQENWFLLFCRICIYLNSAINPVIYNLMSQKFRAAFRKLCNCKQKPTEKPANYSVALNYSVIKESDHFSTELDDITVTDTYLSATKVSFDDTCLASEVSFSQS
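Enhancer read-out: after compound pinning and an initial kinetic agonist-mode read, an EC20 of TRH (10 nM final) was injected and fluo-8 calcium signal (Ex 480/Em 530) followed at 1 s/cycle for 100 cycles in TRHR-expressing cells.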
D1 antagonist: Antagonist of Human D 1 Dopamine Receptor: qHTS; D(1A) dopamine receptor (Homo sapiens), P21728; 360,000 tested, 3.2% active; activity change, negative = inhibition, % at 10 µM; HEK293 TREx D1 cells, calcium flux, dopamine EC80; active compounds read low; in the data active means activity change below about -30%; further: on the % scale 0 is the no-effect control and ±100 the full control effect
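HEK293 T-REx cells expressing inducible, force-coupled D1 receptor; no-wash Ca dye, 30–90 min RT. Cmpd → 180 s read at 1 Hz → EC80 DA → 180 s read.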
D1 ag: Allosteric Agonists of the Human D1 Dopamine Receptor: qHTS | D(1A) dopamine receptor (Homo sapiens), P21728 | HEK293 T-REx D1 cells, calcium flux, agonist mode | activation, % at 2 µM | 360,000 tested, 1% active; further: 0% is about no effect
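Agonism was scored from calcium flux recorded over 180 s (1 read/s) after pintool compound addition, following a 10-cycle baseline. Cells were inducible force-coupled HEK293 TREx D1, plated overnight at 30 C and loaded with no-wash calcium dye.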
TRHR ag: qHTS for Small Molecule Agonists and Allosteric Enhancers of Human TRH Receptor: Primary Screen for Agonists; TRHR cells, calcium flux fluo-8, FDSS agonist mode; activation, % at 2 µM; 360,000 tested, 0.18% active; further: 0% is about no effect
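TRHR-expressing cells loaded with fluo-8 calcium dye; 23 nL library compound pin-transferred, kinetic FDSS fluorescence (Ex 480/Em 530) recorded about 180 s for agonist-induced calcium release, before a 10 nM TRH EC20 addition for potentiator mode.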
D1 potentiator: Potentiators of Human D1 Dopamine Receptor: qHTS. AID 504651, 2011. potentiation, % at 10 µM. 360,000 tested, 0.036% active. D(1A) dopamine receptor (Homo sapiens), P21728. HEK293 TREx D1 cells, calcium flux, dopamine EC20 potentiation; in the data active means potentiation above about 30%; further: 0% is about no effect
* marks the source's active call; other numbers are inactive results; nt = no result given; ! = not active in a repeat. Unless noted, no stated cut-off is given here; in the data, active means activation above about 30%; inactive means the rest.

SMILES	TRHR enhancer	D1 antagonist	D1 ag	TRHR ag	D1 potentiator
O=C(NCCc1csc(-c2cccnc2)n1)c1cccc(C(F)(F)F)c1	-1	-4	6	-1	-2
O=C(COC(=O)CSc1ccc([N+](=O)[O-])cc1)NCc1cccs1	11	-55*	7	-1	-5
NC1=NC(=O)/C(=C/c2ccc(OCC(=O)O)cc2)S1	-3	-3	4	0	0
Cc1cc(OCC(=O)Nc2cccc(S(=O)(=O)N3CCCC3)c2)ccc1Cl	0	-30*	23	1	2
C=CCN1C(=O)/C(=C\C=C2\N(C)c3ccccc3C2(C)C)SC1=S	1	-1	85*	25	-8
O=C(c1ccc2c(c1)CCN2S(=O)(=O)c1ccccc1)N1CCN(c2ccccc2)CC1	33*	1	1	0	-5
COc1ccccc1CNC(=O)C1CCCN(c2nc3ccccc3n3cccc23)C1 (centres undefined)	7	2	0	0	1
CCOC(=O)c1c(NC(=O)c2ccc(S(=O)(=O)N(C)C3CCCCC3)cc2)sc2c1CCN(C(C)C)C2	0	19	56*	32*	-1
Cn1c(=O)c2c(c3ccccc31)OC(=O)CC2c1ccc(C(F)(F)F)cc1 (centres undefined)	-4	1	0	0	-2
Cc1ccc2ncc3c(-c4ccc(F)cc4)nn(CC(=O)Nc4ccccc4C)c3c2c1	0	-13	7	1	-5
O=S1(=O)c2ccccc2N(Cc2ccc(Cl)cc2)c2ccccc21	8	3	32*	-1	-4
Cc1ccc(Nc2c(-c3c[nH]c4ccccc34)nc3ccccn23)cc1	4	5	4	0	-1
CCOc1ccccc1NC(=O)NCCn1c(=O)oc2ccc(C)cc21	-1	-6	2	-2	0
CC(C)C(=O)C1=Cc2cccc([N+](=O)[O-])c2OC1N1CCOCC1 (centres undefined)	5	-36*	0	2	-1
COc1ccc(-c2noc(CSCC(=O)Nc3ccc(C)cc3Br)n2)cc1OC	-7	-6	-2	-1	4
C=CCNC(=O)CC(=O)N/N=C/c1ccccc1F	32*	-4	2	0	8
O=C(NNC(=O)c1ccc(Cl)c(Cl)c1)c1cccnc1	-5	-74*	1	0	-14
CCN(CC)CCSc1nnc2c3cc(F)ccc3n(CC)c2n1	1	-18	0	-2	-3
CC(CCc1ccccc1)NC(=O)c1ccccc1 (centres undefined)	-4	2	0	0	-4
O=C(NC1CCCCC1)N(Cc1nc2ccccc2c(=O)[nH]1)C1CCCC1	-9	-64*	0	-1	5
COc1ccc(NC(=O)/C(C#N)=C\c2cc(C)n(-c3ccc(Oc4ccc([N+](=O)[O-])cn4)cc3)c2C)cc1	-18	9	3	1	4
CCCN(CCC)C(=O)Cn1c(=O)n(CCCCC(=O)NC2CCCC2)c(=O)c2ccccc21	-3	-5	4	0	-2
O=C(Nc1cccc([N+](=O)[O-])c1)C1C2/C=C\CCCCC21 (centres undefined)	-9	-34*	12	0	-19
CCCCOc1cccc(C(=O)Nc2cc(NC(=O)c3ccco3)ccc2OC)c1	-9	0	1	-3	-4
O=C(/C=C/c1cccs1)N1CCN(Cc2ccc3c(c2)OCO3)CC1	1	1	1	0	-4
SMILES	TRHR enhancer	D1 antagonist	D1 ag	TRHR ag	D1 potentiator
COc1ccc(C2=C/C(=C\c3cccc(OC(C)=O)c3)C(=O)O2)cc1	-2	-31*	81*	11	-7
COc1ccc(NC(=O)CN(C)C(=O)c2ccccc2OCC(=O)Nc2cccc(C(F)(F)F)c2)cc1	18	-33*	13	-1	-5
COc1cc(C2C(C(=O)C(C)(C)C)=C(O)C(=O)N2Cc2ccccc2)ccc1O (centres undefined)	-2	-11	2	1	7
Cc1cc(N2CCCCC2)nc(N)n1	-5	5	19	42*	-1
C=CCOC(=O)Nc1snnc1C	-6	10	1	0	3
Cc1noc(/C=C/c2ccco2)c1S(=O)(=O)N1CCC(C(=O)NCc2ccco2)CC1	-3	-15	4	-1	-4
Clc1cccc2c3c([nH]c12)CCNC3	-2	-16	2	1	-10
COc1cccc(NC(=O)CCNS(=O)(=O)c2ccc(Br)s2)c1	7	-37*!	3	-1	6
O=C(NCCOc1ccc(F)cc1)C1CCC(=O)N(CCN2CCOCC2)C1 (centres undefined)	-3	-53*	0	1	-5
O=C(Cn1nnc2ccccc2c1=O)NC1CCCCC1	2	-43*	2	0	4
COc1c(Cl)cc(Cl)cc1C(=O)Nc1ccc(CN2CCCCC2)cc1	10	0	31*	-2	0
CCC(=O)N1CCc2cc(Br)cc(S(=O)(=O)CCC(=O)Nc3ccc(Cl)cc3)c21	-2	-5	2	2	1
O=C(COC(=O)c1cc(=O)[nH]c2ccccc12)c1ccccc1	-3	16	1	0	-1
COc1ccc(O)c(C(=O)c2cnc3c(c2)c(C)nn3C)c1	7	7	4	0	-5
COc1ccc(-c2noc(COc3ccc(Br)cc3C)n2)cc1OC	28	2	33*	0	-1
O=C(/C=C/c1ccc(N2CCC(c3ccccc3)=N2)cc1)c1ccccc1	-3	-28	138*	57*	-12
C[C@@H](NC(=O)c1nc[nH]c1C(=O)NCC(=O)OCc1ccccc1)c1ccccc1	30*	-23	0	-1	-7
Cc1ccc(SCCN2CCN(CCc3ccccc3)CCC2=O)cc1	1	-38*	5	-1	-2
O=C(c1ccc(O)cc1)c1ccc(C(=O)c2ccc(O)cc2)cc1	7	-80*	22	0	-10
CCN(CC(=O)Nc1ccc(NC(C)=O)cc1)C(=O)CCCN1C(=O)c2ccccc2C1=O	-1	7	3	0	-6
COc1ccc(-c2ccc(=O)n(CC(=O)Nc3ccc(N(C)C)cc3)n2)cc1	4	-2	1	-1	1
COc1cccc(NC(=O)CCc2c(C)nc3c4cccnc4nn3c2C)c1	2	-19	1	-1	-4
CCOC(=O)c1ccc(NC(=O)COc2ccc(S(=O)(=O)NC(C)CC)cc2)cc1 (centres undefined)	4	-38*	17	0	-2
CCCOc1ccc(C(=O)Nc2cc3c(cc2N2CCOCC2)n(C)c(=O)n3C)cc1	1	2	0	-1	2
